# Jurkat NFkB inh – inhibitors of induced NF-kB luciferase reporter, primary screen, TCR NF-kB activation inhibitor project, cell-based, luminescence, uHTS | Jurkat, PMA/ionomycin-induced NF-kB luciferase reporter | inhibition, % at 4 µM | 0.53% of 330,000 active | AID 435003, 2010; in the data active = inhibition above about 50%
# 697 NFkB inh – inhibitors of PMA/ionomycin-induced NF-kB reporter, 697 cells, primary screen, B-cell NF-kB inhibitor project, cell-based, luminescence, uHTS | 697 B-cell NF-kB luciferase reporter, 16 h | inhibition, % at 4 µM | 0.33% of 330,000 active | AID 435022, 2010; in the data active = inhibition above about 35%
# esBAF inh – Bmi1 luciferase reporter increase in mESCs, primary screen, esBAF inhibitor project, mouse ES cells, Bmi1 luciferase knock-in, single point; 24 h; 100% = twice the neutral-well signal; reporter increase, % at 12.5 µM; 2% of 350,000 active; in the data active = activation above about 40%;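 also: 0% = median of the plate's neutral control wells and 100% = double that signal; a rise in the Bmi1 reporter signal indicates esBAF inhibition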
# Gli-Sufu block – Gli-Sufu pathway antagonists, primary screen, luciferase luminescence, Sufu-KO-LIGHT cells, uHTS. Sufu-KO-LIGHT fibroblasts, Gli luciferase reporter luminescence. 0.74% of 340,000 active. inhibition, % at 5 µM;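 active = inhibition above about 55%, limit read from the data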;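 also: 0% = DMSO-treated cells and 100% = wells with medium but no cells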
# SMARCA2 act – SMARCA2 (BRM) function activators, primary screen, cell-based, luminescence, high throughput; MG213 cells, MMTV-luciferase reporter, dexamethasone, overnight; activation, % at 9.1 µM; 1% of 370,000 active; in the data active = activation above about 7.8%;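 also: 0% = vehicle wells and 100% = reference activator wells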
# SMARCA2 act conf – SMARCA2 (BRM) function activators, confirmation, cell-based, luminescence, triplicate; shares compounds with SMARCA2 act; MG213 cells, MMTV-luciferase with dexamethasone, overnight; MG213 cells expressing E1A, Rb sequestered; DMSO wells 0%, reference activator 100%; activation, % at 9.1 µM; 30% of 3,500 active; AID 652260, 2013;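 active = activation above its plate's cutoff, the mean activation of tested wells plus 3 SD, cut at about 7.9% in these data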
# VP16 Luc act – GAL4-VP16 luciferase reporter activation, counter-screen for SMARCA2 (BRM) activator project, cell-based, pG5luc, luminescence, high throughput; shares compounds with SMARCA2 act; HEK293 GAL4-VP16 pG5luc reporter; scaled: DMSO wells 0%, SAHA wells 100%; activation, % at 9.1 µM; 41% of 3,500 active; AID 686939, 2013;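 active = activation above the solvent-only control well mean plus 3 SD, averaged across control plates, cut at about 5.2% in these data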
# * hit, by the source's call; ? = inconclusive; nt = not tested or not shown. Rows were chosen to be rich in hits. Some 3.3% of all compounds tested hit in one or more screens of this group.
SMILES,Jurkat NFkB inh,697 NFkB inh,esBAF inh,Gli-Sufu block,SMARCA2 act,SMARCA2 act conf,VP16 Luc act
CC(C)CC#Cc1ccc2c(c1)O[C@@H](CN(C)Cc1ccccn1)[C@@H](C)CN([C@H](C)CO)S2(=O)=O,nt,nt,-3,nt,nt,nt,nt
COCC1CCN(C(=O)c2cc(COc3ccc(OC)c4ccccc34)on2)C1 (configuration not stated),-100,-110,?,0,3,nt,nt
C[C@H](CO)N1C[C@H](C)[C@H](CN(C)C)Oc2cc(-c3ccc(F)cc3)ccc2S1(=O)=O,nt,nt,-1,nt,nt,nt,nt
COc1ccc(/C=N/Nc2ncnc(Cl)c2N)cc1OC,-1,13,12,-9,-2,nt,nt
O=C(OCc1nc2ccccc2s1)c1cc2ccccc2oc1=O,-46,-54,nt,nt,8.2*,6,9.1*
C[C@@H]1CN([C@@H](C)CO)C(=O)c2cc(-c3cncnc3)cnc2O[C@@H]1CN(C)C(=O)Cc1ccccc1,nt,nt,-2,nt,nt,nt,nt
Cc1cnc(NC(=O)Cc2c[nH]c3ccccc23)s1,-12,-3,8,-22,0,nt,nt
CC(=O)c1ccc(-c2ccc([C@H]3[C@H]4C=CC[C@@H](C)[C@@H]4C(=O)N3Cc3ccccc3)c(F)c2)cc1,7,11,0,-1,-1,nt,nt
O=C(N[C@H]1CC[C@@H](CC(=O)N2CCCCC2)O[C@H]1CO)c1ccc2c(c1)OCO2,nt,nt,-3,nt,nt,nt,nt
COc1ccc(-n2ncc3c2CC(C)(C)CC3NC(=O)Cc2nonc2C)cc1 (configuration not stated),8,6,-2,-2,8.0*,2,0
CN(C)c1ccc(C#Cc2ccc3cc(CCO)oc(=O)c3c2)cc1,-78,-116,32,-101,nt,nt,nt
Brc1csc(/C=N/Nc2nc3ccccc3s2)c1,-140,-239,nt,-25,0,nt,nt
O=c1/c(=C/c2ccc([N+](=O)[O-])cc2)sc2n1CCCN=2,-40,-65,nt,4,8.7*,12*,13*
O=C(Nc1ccc2oc(=O)ccc2c1)c1ccco1,-21,-5,39,-10,8.3*,2,3
CCOCC(=O)Nc1nc2ccc(OC)cc2s1,-57,-125,nt,-62,7,nt,nt
c1ccc(-c2ncc3c(ccc4ccccc43)n2)cc1,-108,-231,nt,-5,9.1*,2,5.1*
C[C@@H]1CN([C@@H](C)CO)C(=O)Cc2cc(NS(=O)(=O)c3ccccc3)ccc2O[C@H]1CN(C)Cc1ccc2c(c1)OCO2,nt,nt,0,nt,nt,nt,nt
COc1ccc(S(=O)(=O)N/N=C\c2ccc3c(c2)OCO3)c(OC)c1,16,-19,nt,6,-2,nt,nt
CCOC(=O)c1c(C)[nH]c(C(C)=O)c1C,13,7,3,4,0,nt,nt
C[C@@H]1CN([C@@H](C)CO)S(=O)(=O)c2ccc(C#CCN(C)C)cc2O[C@H]1CN(C)C(=O)C1CCCCC1,nt,nt,-7,nt,nt,nt,nt
CC(C)(C)NC(=O)CSc1nnc(NC(=O)c2ccccc2Cl)s1,2,-3,nt,-6,0,nt,nt
Cc1ccc(C(=O)N/C(=C/c2ccco2)C(=O)NCC2CCCO2)cc1 (configuration not stated),11,-19,nt,-3,9.9*,2,1
CC(=O)Nc1c(C(=O)O)oc2ccccc12,5,5,33,-1,8.1*,0,0
Cc1ccc(C(=O)N/N=C\c2ccc3c(c2)OCO3)cn1,-1,7,11,-23,1,nt,nt
COc1ccc(N2CCN(c3cncc(C)n3)CC2)cc1,nt,nt,27,nt,8.2*,-1,2
SMILES,Jurkat NFkB inh,697 NFkB inh,esBAF inh,Gli-Sufu block,SMARCA2 act,SMARCA2 act conf,VP16 Luc act
N#C/C(C(=O)NCc1ccccc1)=C1/N=C(NC(=O)c2ccco2)c2ccccc21,-15,2,47*,1,10*,2,3
COc1cccc(C=NNc2ccc([N+](=O)[O-])cn2)c1OC,nt,nt,nt,-63,8.3*,7,3
O=C(CNC(=O)c1ccccc1C(=O)O)c1ccccc1,-66,-19,16,-6,8.0*,4,3
CCOC(=O)/C(C#N)=C/c1c(N2CCN(c3ccccc3)CC2)nc2ccccn2c1=O,-57,-69,21,-14,9.9*,7,4
CC(O)c1cccc(NC(=O)CCCc2ccccc2)c1 (configuration not stated),-9,16,8,-7,4,nt,nt
CCCC(=O)Nc1ccc2c(c1)C(=O)N(C)[C@H]1CC[C@@H](CC(=O)Nc3ccccc3)O[C@H]1CO2,nt,nt,-3,nt,nt,nt,nt
Cc1ccc(Cn2ccnc2C(=O)Nc2ccccc2)cc1,-80,-104,24,-41,9.3*,6,3
C/C(=N\NC(N)=S)c1ccccc1,-2,-7,nt,2,8.0*,0,0
Nc1c(Br)cc2oc(-c3ccccc3)nc2c1Br,-146,-126,58*,nt,9.5*,12*,7.2*
COc1ccc(-c2cc(NC=O)c3ncc(-c4cccc(C(=O)NCCN(C)C)c4)n3c2)cc1,nt,nt,9,nt,8.0*,11*,0
CCOc1ccc(NC(=S)NC23CC4CC(CC(C4)C2)C3)cc1,-16,-8,5,-9,-2,nt,nt
Cc1noc(C)c1NC(=O)N(C)C[C@@H]1Oc2ccc(NC(=O)Nc3ccccc3)cc2C(=O)N([C@H](C)CO)C[C@@H]1C,nt,nt,5,nt,nt,nt,nt
O=C(/C=C/c1ccco1)N1CCN(c2ncccn2)CC1,-15,6,nt,-21,8.8*,6,6.5*
O=C(OCc1c(-c2ccccc2)ncc2ccccc12)N1CCOCC1,-47,-126,57*,18,9.6*,7,2
O=C(CCc1nnc(CCCc2ccccc2)o1)NCCCC1CCCC1,-44,-65,nt,-12,9.7*,5,6.5*
CCOC(=O)Cn1nc(NC(=O)c2ccc(C(=O)OC)cc2)cc1C,-12,-36,-4,25,11*,9.4*,2
C[C@H](CO)N1C[C@H](C)[C@H](CN(C)Cc2ccc(Oc3ccccc3)cc2)Oc2ncc(-c3cncnc3)cc2C1=O,nt,nt,-2,nt,nt,nt,nt
O=C(CSc1ccc(-c2ccccn2)nn1)c1ccccc1,-15,-35,nt,-27,3,nt,nt
Cc1ccc(NC(=O)COC(=O)C2CCC(=O)N2)c([N+](=O)[O-])c1 (configuration not stated),11,-3,nt,-2,13*,-2,1
Cc1ccc(OCC(=O)NC(=S)Nc2ccccn2)c(Br)c1,-83,-1,nt,-64,-1,nt,nt
Cc1cc(C(=O)OCC(=O)c2ccc3c(c2)OCCO3)c(C)o1,-22,12,5,-9,8.1*,7,2

# Assay outcomes (PubChem BioAssay)
